{
  "source": "PubChem BioAssay",
  "key": {"[1]": {"system": "PRMT1 (protein arginine N-methyltransferase 1)", "assay": "small molecules binding arginine methyltransferase PRMT1 – biochemical, small-molecule microarray, 635 nm fluorescence, primary screen (AID 1088)", "settings": "higher = more signal"}, "[2]": {"assay": "growth effects on S. cerevisiae YJM789 – YJM789 clinical isolate, OD600, 24 h, basal, primary screen (AID 1089);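 note: growth of clinical yeast isolate S. cerevisiae YJM 789 seeded 1000 cells per well; test concentration not given here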", "settings": "higher = more signal, called active from +8 up or from −8 down"}, "[3]": {"assay": "S. pombe growth modifiers, basal conditions – strain 972, OD600, 24 h, no modulator, primary screen (AID 1090);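 note: basal condition with compound alone and no growth modifier present; test concentration not given here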", "settings": "S. pombe 972 growth, higher = more signal, called active from +8 up or from −8 down"}, "[4]": {"assay": "budding yeast growth modifiers under rapamycin – strain BY4716, OD600, 96 h, primary screen (AID 1091); note: test concentration not given here", "settings": "S. cerevisiae BY4716 + rapamycin, higher = more signal, called active from +8 up or from −8 down"}, "[5]": {"target": "Torsin-1A-interacting protein 2 (Homo sapiens) (UniProt Q8NFQ8)", "sequence (Q8NFQ8 whole entry, looked up)": "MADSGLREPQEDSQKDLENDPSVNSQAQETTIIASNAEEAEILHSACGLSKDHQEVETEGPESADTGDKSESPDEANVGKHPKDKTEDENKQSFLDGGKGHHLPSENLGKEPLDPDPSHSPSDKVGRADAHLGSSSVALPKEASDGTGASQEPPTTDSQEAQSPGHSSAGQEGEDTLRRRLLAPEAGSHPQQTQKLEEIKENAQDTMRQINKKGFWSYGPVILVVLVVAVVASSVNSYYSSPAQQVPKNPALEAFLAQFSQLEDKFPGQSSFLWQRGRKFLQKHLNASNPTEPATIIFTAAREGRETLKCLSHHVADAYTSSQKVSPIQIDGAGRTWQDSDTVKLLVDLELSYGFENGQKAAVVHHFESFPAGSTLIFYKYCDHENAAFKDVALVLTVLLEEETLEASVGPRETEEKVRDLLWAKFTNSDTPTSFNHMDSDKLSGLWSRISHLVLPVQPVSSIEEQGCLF", "assay": "small molecules binding lysate-expressed LULL1 – cell lysate, human LULL1 lysate, 635/667 nm fluorescence, primary screen (AID 1092);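 note: probe is lysate of COS7 cells overexpressing human LULL1; score merges per-feature 667 nm fluorescence with signal-to-noise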", "settings": "small-molecule microarray, hLULL1 lysate binding, 635 nm fluorescence; higher = more signal"}, "[6]": {"assay": "optical density change of DRC41 E. coli – strain DRC41, OD650, 24 h, E. coli filamentation project, primary screen (AID 1093);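 note: MC1000 strain lacking acrAB efflux and sulA so SOS filamentation is blocked; test concentration not given here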", "settings": "E. coli DRC41 growth, higher = more signal, called active from +8 up or from −8 down"}, "[7]": {"assay": "probe aLefty2 binding to arrayed compounds – biochemical, biotinylated probe, 635/667 nm fluorescence, primary screen (AID 1094);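 note: score merges spot fluorescence near 667 nm with spot signal-to-noise ratio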", "settings": "small-molecule microarray, higher = more signal"}, "[8]": {"system": "Noggin (protein binding on small-molecule microarray)", "assay": "small molecules binding Noggin protein – biochemical, 635/667 nm fluorescence, primary screen (AID 1095);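 note: score merges 667 nm feature fluorescence with signal to noise over triplicate slides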", "settings": "635 nm fluorescence, higher = more signal"}, "[9]": {"target": "Neurogenic locus notch homolog protein 3 (Homo sapiens) (UniProt Q9UM47)", "sequence (Q9UM47 whole entry, looked up)": "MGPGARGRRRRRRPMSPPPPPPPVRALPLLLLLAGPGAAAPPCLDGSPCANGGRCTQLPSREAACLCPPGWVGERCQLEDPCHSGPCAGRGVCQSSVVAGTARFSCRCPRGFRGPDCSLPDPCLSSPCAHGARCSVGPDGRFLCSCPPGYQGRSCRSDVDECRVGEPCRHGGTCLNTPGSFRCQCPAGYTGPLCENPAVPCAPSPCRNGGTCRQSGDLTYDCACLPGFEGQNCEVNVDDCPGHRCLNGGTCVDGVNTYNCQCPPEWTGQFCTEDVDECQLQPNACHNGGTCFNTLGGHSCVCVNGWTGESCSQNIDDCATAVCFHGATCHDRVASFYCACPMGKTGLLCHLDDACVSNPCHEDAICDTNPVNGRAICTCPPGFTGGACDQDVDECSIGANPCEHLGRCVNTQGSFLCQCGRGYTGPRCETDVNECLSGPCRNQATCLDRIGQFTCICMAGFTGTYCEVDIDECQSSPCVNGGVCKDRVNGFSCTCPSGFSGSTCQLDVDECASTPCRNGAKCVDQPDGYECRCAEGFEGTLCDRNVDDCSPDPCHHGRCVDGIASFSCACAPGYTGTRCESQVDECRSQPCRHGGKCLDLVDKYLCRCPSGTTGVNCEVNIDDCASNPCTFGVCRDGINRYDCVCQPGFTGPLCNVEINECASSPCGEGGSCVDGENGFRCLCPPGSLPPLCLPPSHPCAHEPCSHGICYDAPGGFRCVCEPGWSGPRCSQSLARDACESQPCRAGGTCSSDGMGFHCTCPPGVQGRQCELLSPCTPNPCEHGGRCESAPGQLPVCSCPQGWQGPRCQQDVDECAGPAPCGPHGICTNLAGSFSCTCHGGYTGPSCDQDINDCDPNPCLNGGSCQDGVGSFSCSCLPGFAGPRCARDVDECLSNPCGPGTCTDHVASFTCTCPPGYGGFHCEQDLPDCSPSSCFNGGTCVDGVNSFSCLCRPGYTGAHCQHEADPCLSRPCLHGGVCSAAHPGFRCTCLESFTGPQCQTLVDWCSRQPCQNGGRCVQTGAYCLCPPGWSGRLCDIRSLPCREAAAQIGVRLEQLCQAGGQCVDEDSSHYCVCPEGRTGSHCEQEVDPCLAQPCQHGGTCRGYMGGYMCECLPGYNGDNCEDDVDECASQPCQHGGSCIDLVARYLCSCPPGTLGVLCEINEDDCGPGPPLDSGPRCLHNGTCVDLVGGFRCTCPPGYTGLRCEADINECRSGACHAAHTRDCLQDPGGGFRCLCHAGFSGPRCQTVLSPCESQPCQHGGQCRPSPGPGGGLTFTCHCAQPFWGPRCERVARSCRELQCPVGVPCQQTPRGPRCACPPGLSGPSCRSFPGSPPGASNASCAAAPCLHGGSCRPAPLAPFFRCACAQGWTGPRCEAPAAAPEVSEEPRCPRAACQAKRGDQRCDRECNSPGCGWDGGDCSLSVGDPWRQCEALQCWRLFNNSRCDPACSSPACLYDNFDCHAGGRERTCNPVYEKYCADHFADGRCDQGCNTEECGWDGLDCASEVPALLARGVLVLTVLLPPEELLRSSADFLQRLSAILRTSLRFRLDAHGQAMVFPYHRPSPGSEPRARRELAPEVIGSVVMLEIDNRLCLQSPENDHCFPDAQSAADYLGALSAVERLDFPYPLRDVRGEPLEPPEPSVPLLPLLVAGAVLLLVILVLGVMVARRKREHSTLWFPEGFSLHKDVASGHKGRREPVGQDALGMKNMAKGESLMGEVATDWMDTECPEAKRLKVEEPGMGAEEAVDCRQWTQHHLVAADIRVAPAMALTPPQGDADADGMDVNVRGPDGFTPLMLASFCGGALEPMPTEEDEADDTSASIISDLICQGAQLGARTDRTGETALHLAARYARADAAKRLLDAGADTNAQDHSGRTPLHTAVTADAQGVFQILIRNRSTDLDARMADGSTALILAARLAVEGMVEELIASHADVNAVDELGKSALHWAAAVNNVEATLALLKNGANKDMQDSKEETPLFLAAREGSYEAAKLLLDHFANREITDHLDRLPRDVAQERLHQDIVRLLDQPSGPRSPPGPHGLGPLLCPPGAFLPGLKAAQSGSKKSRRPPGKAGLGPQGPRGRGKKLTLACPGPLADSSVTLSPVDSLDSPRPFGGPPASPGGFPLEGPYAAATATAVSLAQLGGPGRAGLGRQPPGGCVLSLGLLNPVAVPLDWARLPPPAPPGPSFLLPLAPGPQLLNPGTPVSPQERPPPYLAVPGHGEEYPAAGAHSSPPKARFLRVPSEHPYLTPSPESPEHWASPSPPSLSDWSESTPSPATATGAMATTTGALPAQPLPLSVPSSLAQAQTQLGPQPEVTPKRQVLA", "assay": "small molecules binding NOTCH3 protein – biochemical, 635/667 nm fluorescence, primary screen (AID 1096)", "settings": "small-molecule microarray, 635 nm fluorescence, higher = more signal"}, "[10]": {"assay": "probe aEGFR binding to arrayed compounds – biochemical, biotinylated probe, 635/667 nm fluorescence, primary screen (AID 1097);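 note: probe is a biotinylated anti-EGFR antibody binding compounds printed on slides; score combines fluorescence near 667 nm and signal to noise of each spot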", "settings": "small-molecule microarray, higher = more signal"}},
  "note": "Calls of active or inactive are those of the source.",
  "data": [
    {"smiles": "COC(=O)c1c(CC[C@@H](CO)NC(=O)N[C@@H](C)Cn2cc(-c3ccccn3)nn2)oc(C(C)=O)c1C(=O)OC", "values": [
      {"measurement": "composite z-score", "setting": "[1]", "value": 1.39},
      {"measurement": "z-score", "setting": "[2]", "value": "-0.441 (inactive)"},
      {"measurement": "z-score", "setting": "[3]", "value": "-0.705 (inactive)"},
      {"measurement": "z-score", "setting": "[4]", "value": "0.198 (inactive)"},
      {"measurement": "composite z-score", "setting": "[5]", "value": 1.42},
      {"measurement": "z-score", "setting": "[6]", "value": "-0.608 (inactive)"},
      {"measurement": "composite z-score", "setting": "[7]", "value": -0.115},
      {"measurement": "composite z-score", "setting": "[8]", "value": 1.43},
      {"measurement": "composite z-score", "setting": "[9]", "value": 0.794},
      {"measurement": "composite z-score", "setting": "[10]", "value": -0.164}
    ]},
    {"smiles": "C=C(COC)C(=O)CC[C@@H](OC(C)=O)c1cccc(OCCO)c1", "values": [
      {"measurement": "composite z-score", "setting": "[1]", "value": -0.352},
      {"measurement": "z-score", "setting": "[2]", "value": "1.01 (inactive)"},
      {"measurement": "z-score", "setting": "[3]", "value": "-0.953 (inactive)"},
      {"measurement": "z-score", "setting": "[4]", "value": "0.962 (inactive)"},
      {"measurement": "composite z-score", "setting": "[5]", "value": -0.329},
      {"measurement": "z-score", "setting": "[6]", "value": "0.302 (inactive)"},
      {"measurement": "composite z-score", "setting": "[7]", "value": -0.116},
      {"measurement": "composite z-score", "setting": "[8]", "value": -0.0606},
      {"measurement": "composite z-score", "setting": "[9]", "value": -0.132},
      {"measurement": "composite z-score", "setting": "[10]", "value": -0.211}
    ]},
    {"smiles": "C=C[C@@H](CO)N(Cc1ccc(OC)cc1)S(=O)(=O)c1ccc(Br)cc1", "values": [
      {"measurement": "composite z-score", "setting": "[1]", "value": -0.043},
      {"measurement": "z-score", "setting": "[2]", "value": "-3.19 (inactive)"},
      {"measurement": "z-score", "setting": "[3]", "value": "-6.8 (inactive)"},
      {"measurement": "z-score", "setting": "[4]", "value": "-1.92 (inactive)"},
      {"measurement": "composite z-score", "setting": "[5]", "value": 0.268},
      {"measurement": "z-score", "setting": "[6]", "value": "2.31 (inactive)"},
      {"measurement": "composite z-score", "setting": "[7]", "value": 0.0711},
      {"measurement": "composite z-score", "setting": "[8]", "value": -0.193},
      {"measurement": "composite z-score", "setting": "[9]", "value": -0.731},
      {"measurement": "composite z-score", "setting": "[10]", "value": -0.0967}
    ]},
    {"smiles": "O=C1CS(=O)(=O)C(c2cccc([N+](=O)[O-])c2)N1c1ccccc1", "note": "(stereo not given)", "values": [
      {"measurement": "composite z-score", "setting": "[1]", "value": -0.0065},
      {"measurement": "z-score", "setting": "[2]", "value": "-2.58 (inactive)"},
      {"measurement": "z-score", "setting": "[3]", "value": "-2.56 (inactive)"},
      {"measurement": "z-score", "setting": "[4]", "value": "-0.811 (inactive)"},
      {"measurement": "composite z-score", "setting": "[5]", "value": 1.85},
      {"measurement": "z-score", "setting": "[6]", "value": "0.672 (inactive)"},
      {"measurement": "composite z-score", "setting": "[7]", "value": 0.554},
      {"measurement": "composite z-score", "setting": "[8]", "value": 0.253},
      {"measurement": "composite z-score", "setting": "[9]", "value": 0.336},
      {"measurement": "composite z-score", "setting": "[10]", "value": 0.583}
    ]},
    {"smiles": "CO[C@H]1O[C@H](CO)[C@@H](OC(=O)Nc2ccccc2)[C@H](OC(=O)c2cc3ccccc3[nH]2)[C@H]1OC(=O)c1cc2ccccc2[nH]1", "values": [
      {"measurement": "composite z-score", "setting": "[1]", "value": 0.499},
      {"measurement": "z-score", "setting": "[2]", "value": "-1.63 (inactive)"},
      {"measurement": "z-score", "setting": "[3]", "value": "-0.562 (inactive)"},
      {"measurement": "z-score", "setting": "[4]", "value": "0.216 (inactive)"},
      {"measurement": "composite z-score", "setting": "[5]", "value": 0.87},
      {"measurement": "z-score", "setting": "[6]", "value": "0.0433 (inactive)"},
      {"measurement": "composite z-score", "setting": "[7]", "value": -0.0107},
      {"measurement": "composite z-score", "setting": "[8]", "value": 0.248},
      {"measurement": "composite z-score", "setting": "[9]", "value": 0.196},
      {"measurement": "composite z-score", "setting": "[10]", "value": 0.0153}
    ]},
    {"smiles": "Cn1cccc1C(O)C1C=CC2C(=O)N(c3ccccc3)C(=O)C2N1Nc1ccccc1", "note": "(stereo not given)", "values": [
      {"measurement": "composite z-score", "setting": "[1]", "value": 1.56},
      {"measurement": "z-score", "setting": "[2]", "value": "0.537 (inactive)"},
      {"measurement": "z-score", "setting": "[3]", "value": "0.445 (inactive)"},
      {"measurement": "z-score", "setting": "[4]", "value": "0.566 (inactive)"},
      {"measurement": "composite z-score", "setting": "[5]", "value": 3.37},
      {"measurement": "z-score", "setting": "[6]", "value": "-0.598 (inactive)"},
      {"measurement": "composite z-score", "setting": "[7]", "value": 0.27},
      {"measurement": "composite z-score", "setting": "[8]", "value": 0.781},
      {"measurement": "composite z-score", "setting": "[9]", "value": 1.02},
      {"measurement": "composite z-score", "setting": "[10]", "value": 0.0651}
    ]},
    {"smiles": "CCCC=C(CCC)[C@@H](NS(=O)(=O)CC12CCC(CC1=O)C2(C)C)c1ccc(C(=O)OC)cc1", "note": "(stereo not given in full)", "values": [
      {"measurement": "composite z-score", "setting": "[1]", "value": 0.788},
      {"measurement": "z-score", "setting": "[2]", "value": "-0.723 (inactive)"},
      {"measurement": "z-score", "setting": "[3]", "value": "-0.005 (inactive)"},
      {"measurement": "z-score", "setting": "[4]", "value": "-0.909 (inactive)"},
      {"measurement": "composite z-score", "setting": "[5]", "value": 3.78},
      {"measurement": "z-score", "setting": "[6]", "value": "0.0623 (inactive)"},
      {"measurement": "composite z-score", "setting": "[7]", "value": 0.0672},
      {"measurement": "composite z-score", "setting": "[8]", "value": -0.132},
      {"measurement": "composite z-score", "setting": "[9]", "value": 0.408},
      {"measurement": "composite z-score", "setting": "[10]", "value": 0.471}
    ]}
  ]
}
